Laboratory results taken from PubChem BioAssay (Tox21).
Records with an inconclusive call do not appear. Entries that show only a call come without a potency. The source made the active and inactive calls. Calls follow the shape of the full dose curve. Non-standard residues stand in square brackets, D forms with d. Residues, ends and D or L forms follow the SMILES beside them. pGlu = O=C1CC[C@@H](C(=O)O)N1

Assay: qHTS assay for small molecule agonists of the p53 signaling pathway - cell viability (AID 651633); also: nearly all actives have a fitted effect of over 30% in size
Conditions: p53RE-bla HCT-116 viability, ATP luminescence, 16 h; series mostly up to 83.3 µM
Text: National Center for Advancing Translational Sciences [NCATS]
NIH Chemical Genomics Center [NCGC]
U.S. Environmental Protection Agency [EPA]
National Institutes of Environmental Health Sciences [NIEHS]
National Toxicology Program [NTP]
U.S. Food and Drug Administration [FDA]
p53, a tumor suppressor protein, is activated following cellular insult, including DNA damage and other cellular stresses. The activation of p53 regulates cell fate by inducing DNA repair, cell cycle arrest, apoptosis, or cellular senescence. The activation of p53, therefore, is a good indicator of DNA damage and other cellular stresses. […] The activation of the reporter gene under culture conditions can be detected by fluorescence intensity. This cell line was used to screen the Tox21 compound library in a 1536-well plate format and to identify agonists that activate the p53 signaling pathway.
Tox21 Assay Protocol Summary:
The p53RE-bla cells were dispensed at 4,000 cells/5 ul/well in 1536-well black wall/clear bottom plates using a Multidrop dispenser. After the assay plates were incubated at a 37 C/5% CO2 incubator for 5 hours, 23 nL of compounds dissolved in DMSO, positive controls or DMSO only was transferred to the assay plate by a pin tool. The plates were incubated at 37 C for 16 hours. After 1 uL of LiveBLAzerTM B/G FRET substrate was added using a Flying Reagent Dispenser, the plates were incubated at room temperature for 2 hours, and fluorescence intensity was measured by an Envision plate reader.
For cell viability readout that measures cytotoxicity, 4 ul/well of CellTiter-Glo reagent was added into the assay plates using a Flying Reagent Dispenser. After 30 min incubation at room temperature, the luminescence intensity in the plates was measured using a ViewLux plate reader.
Potency is read from the fitted curve at half-maximal effect.

Question: With CN=C(NC)NCc1ccccc1 as the molecule, how does the Potency read?
Answer: inactive

Question: For NC(=O)OC[C@@H]1[C@H](NC(=O)/C(=N\OCC(=O)O)c2csc(N)n2)C(=O)N1S(=O)(=O)O, which Potency is on record?
Answer: inactive

Question: Which Potency does the source give for CCCC(=O)N1CCCN(c2nc(N)c3cc(OC)c(OC)cc3n2)CC1 here?
Answer: inactive

Question: Which Potency does the source give for CSc1nc2cc(Oc3cccc(Cl)c3Cl)c(Cl)cc2[nH]1 here?
Answer: 10.6 µM (active)

Question: Which Potency does the source give for O=P(O)(O)OC(CO)CO here?
Answer: inactive

Question: With CN1CCN(C(c2ccccc2)c2ccc(Cl)cc2)CC1 (stereo not given) as the molecule, how does the Potency read?
Answer: inactive

Question: For N=C(N)c1ccc(OCCCOc2ccc(C(=N)N)cc2Br)c(Br)c1, which Potency is on record?
Answer: inactive

Question: With CO[C@H]1C[C@H](O[C@H]2[C@H](C)[C@@H](O[C@@H]3O[C@H](C)C[C@H](N(C)C)[C@H]3OC(C)=O)[C@@H](C)C[C@]3(CO3)C(=O)[C@H](C)[C@@H](OC(C)=O)[C@@H](C)[C@@H](C)OC(=O)[C@@H]2C)O[C@@H](C)[C@@H]1OC(C)=O as the molecule, how does the Potency read?
Answer: inactive

Question: For CN(CCO)CC(O)Cn1cnc2c1c(=O)n(C)c(=O)n2C (stereo not given) (tested in a mixture with another compound), which Potency is on record?
Answer: inactive

Question: For C[C@@H]1C[C@H]2[C@@H]3CCC4=CC(=O)C=C[C@]4(C)[C@@]3(F)[C@@H](O)C[C@]2(C)[C@@]1(O)C(=O)COC(=O)c1cccc(S(=O)(=O)O)c1, which Potency is on record?
Answer: inactive

Question: Which Potency does the source give for c1ccc2cc(C3=NCCN3)ccc2c1 here?
Answer: inactive

Question: Which Potency does the source give for CCCCCCCCCCCCCCCC(=O)O[C@@H]1[C@@H](O)[C@@H](O)[C@@H]([C@H](NC(=O)[C@@H]2C[C@@H](CCC)CN2C)[C@H](C)Cl)O[C@@H]1SC here?
Answer: inactive

Question: For CCC(C)(C)OC(=O)N[C@@H](Cc1c[nH]c2ccccc12)C(=O)N[C@@H](CCSC)C(=O)N[C@@H](CC(=O)O)C(=O)N[C@@H](Cc1ccccc1)C(N)=O, which Potency is on record?
Answer: inactive

Question: For C=CCOc1ccc(CC(=O)O)cc1Cl, which Potency is on record?
Answer: inactive

Question: For O=C(O)c1cccc(/C=C2/C[C@@H]3[C@@H](/C=C/[C@@H](O)C4CCCCC4)[C@H](O)C[C@@H]3O2)c1, which Potency is on record?
Answer: inactive

Question: With CC(CCc1ccc(O)cc1)NCC(O)c1ccc(O)cc1 (stereo not given) as the molecule, how does the Potency read?
Answer: inactive

Question: For Cc1cc2nc3c(=O)[nH]c(=O)nc-3n(C[C@H](O)[C@H](O)[C@H](O)COP(=O)(O)OP(=O)(O)OC[C@H]3O[C@@H](n4cnc5c(N)ncnc54)[C@H](O)[C@@H]3O)c2cc1C, which Potency is on record?
Answer: inactive

Question: For CC(CN1c2ccccc2Sc2cccnc21)N(C)C (stereo not given), which Potency is on record?
Answer: inactive

Question: With CC[C@@H]1/C=C(\C)C[C@H](C)C[C@H](OC)[C@H]2O[C@@](O)(C(=O)C(=O)N3CCCC[C@H]3C(=O)O[C@H](/C(C)=C/[C@@H]3CC[C@@H](Cl)[C@H](OC)C3)[C@H](C)[C@@H](O)CC1=O)[C@H](C)C[C@@H]2OC as the molecule, how does the Potency read?
Answer: inactive

Question: For NC(N)=NCC1COc2ccccc2O1 (stereo not given), which Potency is on record?
Answer: inactive

Question: With CC(NNC(=O)c1ccccc1)c1ccccc1 (stereo not given) as the molecule, how does the Potency read?
Answer: inactive

Question: For Nc1ncnc(Nc2ccc(Cl)cc2)n1, which Potency is on record?
Answer: inactive

Question: For NCCCC[C@H](NC(=O)[C@@H]1CCCN1C(=O)[C@@H]1CSSC[C@H](N)C(=O)N[C@@H](Cc2ccccc2)C(=O)N[C@@H](Cc2ccccc2)C(=O)N[C@@H](CCC(N)=O)C(=O)N[C@@H](CC(N)=O)C(=O)N1)C(=O)NCC(N)=O, which Potency is on record?
Answer: inactive

Question: With CN1C(=O)CN2CCc3ccccc3C2c2cc(Cl)ccc21 (stereo not given) as the molecule, how does the Potency read?
Answer: inactive

Question: For NS(=O)(=O)c1cc2c(cc1Cl)NC(Cc1ccccc1)NS2(=O)=O (stereo not given), which Potency is on record?
Answer: inactive

Question: For C=CC1=C(C)C2=CC3=NC(=C(CC(=O)[O-])C4=NC(=C(C)C4=C([O-])[O-])C=c4[n-]c(c(C)c4CC)=CC1=N2)C(CCC(=O)[O-])C3C.[Cu+2].[Na+].[Na+].[Na+] (stereo not given), which Potency is on record?
Answer: inactive

Question: With NCCCC[C@H](N)C(=O)O as the molecule, how does the Potency read?
Answer: inactive

Question: For CC[C@H](C)[C@H](NC(=O)[C@H](Cc1ccccc1)NC(=O)[C@H](C)NC(=O)[C@H](CC(=O)O)NC(=O)[C@H](CCCCN)NC(=O)[C@H](CO)NC(=O)[C@@H]1CCCN1C(=O)[C@@H]1CCC(=O)N1)C(=O)NCC(=O)N[C@@H](CC(C)C)C(=O)N[C@@H](CCSC)C(N)=O ([pGlu]PSKDAFIGLM-NH2), which Potency is on record?
Answer: inactive

Question: For Cc1ccccc1CNc1ncnc2c1ncn2[C@@H]1O[C@H](CO)[C@@H](O)[C@H]1O, which Potency is on record?
Answer: inactive

Question: With C[Se]CCC(N)C(=O)O (stereo not given) as the molecule, how does the Potency read?
Answer: inactive

Question: Which Potency does the source give for CN1c2c(nc(N)[nH]c2=O)NCC1CNc1ccc(C(=O)NC(CCC(=O)O)C(=O)O)cc1 (stereo not given) here?
Answer: inactive

Question: With CC(=O)N[C@@H](C=O)[C@@H](O)[C@H](O)[C@H](O)CO as the molecule, how does the Potency read?
Answer: inactive

Question: Which Potency does the source give for CCN(CC)CCOC(=O)c1cccnc1 here?
Answer: inactive

Question: Which Potency does the source give for COc1ccc(-c2noc(CC(=O)O)c2-c2ccc(OC)cc2)cc1 here?
Answer: inactive

Question: Which Potency does the source give for CC(C)(S)[C@@H](N)C(=O)O here?
Answer: inactive

Question: Which Potency does the source give for COc1ccc(C(=O)Nc2ccccc2CCC2CCCCN2C)cc1 (stereo not given) here?
Answer: inactive

Question: With CCOC(=O)[C@@H](N)CS as the molecule, how does the Potency read?
Answer: inactive

Question: Which Potency does the source give for C=C[C@]1(C)C[C@@H](OC(=O)CSC(C)(C)CNC(=O)[C@H](N)C(C)C)[C@]2(C)[C@H](C)CC[C@]3(CCC(=O)[C@H]32)[C@@H](C)[C@@H]1O here?
Answer: inactive

Question: For C[C@H]1C[C@@H]2[C@H]([C@@H](O)C[C@@]3(C)[C@H]2CC[C@]3(O)C(=O)COC(=O)CCC(=O)O)[C@@]2(C)C=CC(=O)C=C12, which Potency is on record?
Answer: inactive

Question: For CCCc1nc(C(C)(C)O)c(C(=O)OCc2oc(=O)oc2C)n1Cc1ccc(-c2ccccc2-c2nn[nH]n2)cc1, which Potency is on record?
Answer: inactive
